Data from PubChem BioAssay (NCI).
This is part of a sample that, as a whole, favours compounds with a hit. Of some 83,000 tested, about 20% had one in any assay.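 Values shown are percent growth following 48 h exposure of cells in 96-well plates to a single concentration of compound; below 10 was considered active.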 Active and inactive are the calls of the source.

How the values were obtained:
Assay in all cases: NCI-60 one-dose screen, 48 h (100 = growth as untreated, 0 = no growth, -100 = all killed)
Settings in all cases: 10 µM unless noted
SR leukemia = test system: SR leukemia
RPMI-8226 leukemia = test system: RPMI-8226 leukemia
OVCAR-8 ovarian = test system: OVCAR-8 ovarian
OVCAR-5 ovarian = test system: OVCAR-5 ovarian
OVCAR-4 ovarian = test system: OVCAR-4 ovarian
SK-OV-3 ovarian = test system: SK-OV-3 ovarian
IGROV1 ovarian = test system: IGROV1 ovarian
OVCAR-3 ovarian = test system: OVCAR-3 ovarian
HS 578T breast = test system: HS 578T breast
NCI/ADR-RES ovarian = test system: NCI/ADR-RES ovarian

Measured: growth

CN(C)c1ccc(C2CC(c3ccccc3)=NN2/C=C2\SC(=O)NC2=O)cc1 (stereo not given)
inactive: SR leukemia 50.8% | RPMI-8226 leukemia 87.7% | OVCAR-8 ovarian 100% | OVCAR-5 ovarian 94.2% | OVCAR-4 ovarian 82.6% | SK-OV-3 ovarian 115% | IGROV1 ovarian 94% | OVCAR-3 ovarian 101% | HS 578T breast 98.1% | NCI/ADR-RES ovarian 95.2%

CC(Br)C(Br)c1cc2c(cc1Br)OCO2 (stereo not given)
inactive: SR leukemia 98.6% | RPMI-8226 leukemia 105% | OVCAR-8 ovarian 100% | OVCAR-5 ovarian 98.6% | OVCAR-4 ovarian 105% | SK-OV-3 ovarian 84% | IGROV1 ovarian 97.5% | OVCAR-3 ovarian 107% | NCI/ADR-RES ovarian 99.1%
active: HS 578T breast -96.5%

Clc1nc2ccccc2nc1CI
inactive: RPMI-8226 leukemia 77.6% | OVCAR-8 ovarian 90.4% | OVCAR-5 ovarian 109% | OVCAR-4 ovarian 94.3% | SK-OV-3 ovarian 104% | IGROV1 ovarian 72.7% | OVCAR-3 ovarian 123% | HS 578T breast 115% | NCI/ADR-RES ovarian 98.9%
active: SR leukemia 8.99%

Nc1c(C(=O)Nc2cccc(Cl)c2Cl)sc2nc3c(cc12)C(=O)CCC3
inactive: SR leukemia 95.6% | RPMI-8226 leukemia 102% | OVCAR-8 ovarian 114% | OVCAR-5 ovarian 99.1% | OVCAR-4 ovarian 104% | SK-OV-3 ovarian 24.2% | IGROV1 ovarian 72.8% | OVCAR-3 ovarian 95.6% | HS 578T breast 88.2% | NCI/ADR-RES ovarian 73.4%

N#Cc1ccc(NC(=O)c2ccc3cccnc3c2O)cc1
active: NCI/ADR-RES ovarian 8.81%
inactive: SR leukemia 25.6% | RPMI-8226 leukemia 23.4% | OVCAR-8 ovarian 16% | OVCAR-5 ovarian 60.6% | OVCAR-4 ovarian 16.5% | SK-OV-3 ovarian 19.8% | IGROV1 ovarian 21.3% | OVCAR-3 ovarian 26% | HS 578T breast 53.8%

COc1cccc(/C=C2\SC(N3CCN(c4ccccn4)CC3)=NC2=O)c1
inactive: SR leukemia 89.7% | RPMI-8226 leukemia 85.8% | OVCAR-8 ovarian 100% | OVCAR-5 ovarian 113% | OVCAR-4 ovarian 110% | SK-OV-3 ovarian 111% | IGROV1 ovarian 103% | OVCAR-3 ovarian 100% | HS 578T breast 95.8% | NCI/ADR-RES ovarian 103%

Nc1ccc(S(=O)(=O)c2ccc(Cl)cc2)cc1
inactive: SR leukemia 112% | RPMI-8226 leukemia 101% | OVCAR-8 ovarian 107% | OVCAR-5 ovarian 90.1% | OVCAR-4 ovarian 110% | SK-OV-3 ovarian 109% | IGROV1 ovarian 97.3% | OVCAR-3 ovarian 98.8% | HS 578T breast 96% | NCI/ADR-RES ovarian 95.2%

O=C1CCCCC=C1C[N+](=O)[O-]
inactive: RPMI-8226 leukemia 60.6% | OVCAR-8 ovarian 86.8% | OVCAR-5 ovarian 104% | OVCAR-4 ovarian 94.9% | SK-OV-3 ovarian 99.1% | IGROV1 ovarian 91.6% | OVCAR-3 ovarian 61% | HS 578T breast 107% | NCI/ADR-RES ovarian 101%
active: SR leukemia 2.57%

Cc1ccc(S(=O)(=O)OC2COCOC2C(OS(=O)(=O)c2ccc(C)cc2)C2OCOCC2OS(=O)(=O)c2ccc(C)cc2)cc1 (stereo not given)
inactive: SR leukemia 96.2% | RPMI-8226 leukemia 107% | OVCAR-8 ovarian 103% | OVCAR-5 ovarian 101% | OVCAR-4 ovarian 118% | SK-OV-3 ovarian 107% | IGROV1 ovarian 110% | OVCAR-3 ovarian 110% | HS 578T breast 107% | NCI/ADR-RES ovarian 110%

Nc1nn2cc(-c3ccc(Cl)s3)nc2c2ccccc12
inactive: SR leukemia 49.7% | RPMI-8226 leukemia 92% | OVCAR-8 ovarian 105% | OVCAR-5 ovarian 79.1% | OVCAR-4 ovarian 87.5% | SK-OV-3 ovarian 103% | IGROV1 ovarian 44.7% | OVCAR-3 ovarian 77.8% | HS 578T breast 96.7% | NCI/ADR-RES ovarian 86.7%

COc1ccc(NC(=O)c2cc3ccccc3nc2Nc2cc(OC)c(OC)c(OC)c2)cc1
inactive: SR leukemia 56.6% | RPMI-8226 leukemia 35.5% | OVCAR-8 ovarian 41.9% | OVCAR-5 ovarian 92.4% | OVCAR-4 ovarian 58.1% | SK-OV-3 ovarian 91.7% | IGROV1 ovarian 87% | OVCAR-3 ovarian 48% | HS 578T breast 79% | NCI/ADR-RES ovarian 43.2%

CCCCCCCCCCCCOB(OCCCCCCCCCCCC)OCCCCCCCCCCCC
active: SK-OV-3 ovarian -1.64%
inactive: SR leukemia 89.8% | RPMI-8226 leukemia 95.8% | OVCAR-8 ovarian 101% | OVCAR-5 ovarian 110% | OVCAR-4 ovarian 121% | IGROV1 ovarian 107% | OVCAR-3 ovarian 74.3% | HS 578T breast 107% | NCI/ADR-RES ovarian 97.6%

C=CCOc1cccc(/C=C/C(=O)c2sc(Nc3cccnc3)nc2C)c1
inactive: SR leukemia 42.4% | RPMI-8226 leukemia 23.1% | OVCAR-8 ovarian 52.6% | OVCAR-5 ovarian 108% | OVCAR-4 ovarian 69.5% | SK-OV-3 ovarian 88.5% | IGROV1 ovarian 62.9% | OVCAR-3 ovarian 14.9% | HS 578T breast 99.9% | NCI/ADR-RES ovarian 50.2%

COc1ccc(-c2nnc(COc3ccc(NC(=O)Nc4ccc(Cl)c(C(F)(F)F)c4)cc3F)o2)cc1
active: SR leukemia -30.1% | RPMI-8226 leukemia -26.2% | OVCAR-5 ovarian 8.75% | OVCAR-3 ovarian -0.826% | NCI/ADR-RES ovarian 5.91%
inactive: OVCAR-8 ovarian 14.5% | OVCAR-4 ovarian 20.2% | SK-OV-3 ovarian 22.1% | IGROV1 ovarian 26% | HS 578T breast 19.1%

CCCCCCCN(CCCCCCC)C(=N)c1ccc(OC)c2ccccc12
active: SR leukemia -48.6% | RPMI-8226 leukemia -48.8% | OVCAR-8 ovarian -66.3% | OVCAR-5 ovarian -82.4% | OVCAR-4 ovarian -98% | SK-OV-3 ovarian -68.2% | IGROV1 ovarian -73.5% | OVCAR-3 ovarian -94.6% | HS 578T breast -60.6% | NCI/ADR-RES ovarian -75.7%

COc1cccc(-c2nc3sccn3c2-c2ccnc(NCCNS(=O)(=O)c3ccccc3)n2)c1
inactive: SR leukemia 70.3% | RPMI-8226 leukemia 49.5% | OVCAR-8 ovarian 49.2% | OVCAR-5 ovarian 124% | OVCAR-4 ovarian 57.4% | SK-OV-3 ovarian 79.9% | IGROV1 ovarian 63.2% | OVCAR-3 ovarian 68.3% | HS 578T breast 107% | NCI/ADR-RES ovarian 47.1%

CN(C)C/C=C/C(=O)Nc1cc2c(Nc3ccc(F)c(Cl)c3F)ncnc2cc1OCCOC(F)F
active: SK-OV-3 ovarian 0.142% | IGROV1 ovarian -15.6% | OVCAR-3 ovarian -15.4% | HS 578T breast -19.2%
inactive: SR leukemia 14.8% | RPMI-8226 leukemia 11.4% | OVCAR-8 ovarian 26.6% | OVCAR-5 ovarian 26.6% | OVCAR-4 ovarian 16% | NCI/ADR-RES ovarian 20.1%

COc1cc(C2C=C(C)N=C3SC(C)=NN32)cc(OC)c1OC (stereo not given)
inactive: SR leukemia 96.3% | RPMI-8226 leukemia 108% | OVCAR-8 ovarian 104% | OVCAR-5 ovarian 95.9% | OVCAR-4 ovarian 104% | SK-OV-3 ovarian 92.5% | IGROV1 ovarian 101% | OVCAR-3 ovarian 106% | HS 578T breast 114% | NCI/ADR-RES ovarian 101%

COc1cc(/C=C2\CCCC3=C2N=C2SC(C)=NN2C3c2cc(OC)c(OC)c(OC)c2)cc(OC)c1OC (stereo not given)
inactive: OVCAR-5 ovarian 67.3% | OVCAR-4 ovarian 54.3% | SK-OV-3 ovarian 60.3% | IGROV1 ovarian 24.4% | OVCAR-3 ovarian 21.2% | HS 578T breast 25%
active: SR leukemia 4.78% | RPMI-8226 leukemia -25.6% | OVCAR-8 ovarian 4.84% | NCI/ADR-RES ovarian 8.69%

NC(=O)c1c(NC(=O)c2ccc3c(c2)OCO3)sc2c1CCC(=O)C2
inactive: HS 578T breast 16.7%
active: SR leukemia -19.6% | RPMI-8226 leukemia -34.9% | OVCAR-8 ovarian -15.9% | OVCAR-5 ovarian -49.8% | OVCAR-4 ovarian -70.8% | SK-OV-3 ovarian -11.7% | IGROV1 ovarian -17.1% | OVCAR-3 ovarian -47% | NCI/ADR-RES ovarian -6.35%

COC(=O)CC/C(C)=N\Nc1ccc([N+](=O)[O-])cc1
inactive: SR leukemia 34.6% | RPMI-8226 leukemia 51.8% | OVCAR-8 ovarian 59.1% | OVCAR-5 ovarian 79.4% | OVCAR-4 ovarian 76.3% | SK-OV-3 ovarian 62.5% | IGROV1 ovarian 74.2% | OVCAR-3 ovarian 88.3% | HS 578T breast 81.7% | NCI/ADR-RES ovarian 78%

CCCCCCCCCCC/C=C\C[C@H](O)C/C=C1/C(=O)C=C[C@@H]1C/C=C\CCCC(=O)OC
active: SR leukemia 6.46% | RPMI-8226 leukemia -10.2% | OVCAR-8 ovarian 7.18% | OVCAR-4 ovarian -1.25% | IGROV1 ovarian -15.9% | OVCAR-3 ovarian -46.2% | NCI/ADR-RES ovarian 9.04%
inactive: OVCAR-5 ovarian 21.9% | SK-OV-3 ovarian 26.8% | HS 578T breast 18%

CC(C)(C)c1cn2cccc(C(=O)N3CCN(CC(=O)Nc4ccc(Cl)cc4C(=O)c4ccccc4Cl)CC3)c2n1
inactive: SR leukemia 13.2% | RPMI-8226 leukemia 24.1% | OVCAR-8 ovarian 51% | OVCAR-5 ovarian 75.1% | OVCAR-4 ovarian 50.6% | SK-OV-3 ovarian 91.4% | IGROV1 ovarian 51.2% | OVCAR-3 ovarian 75.7% | HS 578T breast 32.2% | NCI/ADR-RES ovarian 39.5%

COc1cc(C(=O)N2CCN(C(=O)c3ccco3)CC2)c(N)cc1OCc1ccccc1
active: IGROV1 ovarian -5.4%
inactive: SR leukemia 86.5% | RPMI-8226 leukemia 71.9% | OVCAR-8 ovarian 99.8% | OVCAR-5 ovarian 107% | OVCAR-4 ovarian 92.9% | SK-OV-3 ovarian 113% | OVCAR-3 ovarian 105% | HS 578T breast 91.9% | NCI/ADR-RES ovarian 102%

Clc1ccc2c(c1)NC1(CCSc3ccccc31)n1nccc1-2 (stereo not given)
inactive: SR leukemia 91.6% | RPMI-8226 leukemia 94.6% | OVCAR-8 ovarian 100% | OVCAR-5 ovarian 92.6% | OVCAR-4 ovarian 103% | SK-OV-3 ovarian 111% | IGROV1 ovarian 102% | OVCAR-3 ovarian 94.6% | HS 578T breast 110% | NCI/ADR-RES ovarian 98.6%
